An excerpt weighted towards active compounds, which were near 4.1% of everything screened.
DAX1 inh-1: inhibitors of human orphan nuclear receptor DAX1 (NR0B1) | inhibition, % at 6.75 µM | P51843 | 0.99% of 340,000 active | HEK293 Gal4-DAX1 luciferase reporter, luminescence;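 active = inhibition above the mean over all tested compounds plus 3 SD, cut at about 4.2% in these data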;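 also: 0% = DAX1-transfected cells with DMSO and 100% = empty-vector control cells with DMSO; inhibition shows as a rise in luminescence from relieved DAX1 repression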
Target sequence (P51843 207-470 limits assumed): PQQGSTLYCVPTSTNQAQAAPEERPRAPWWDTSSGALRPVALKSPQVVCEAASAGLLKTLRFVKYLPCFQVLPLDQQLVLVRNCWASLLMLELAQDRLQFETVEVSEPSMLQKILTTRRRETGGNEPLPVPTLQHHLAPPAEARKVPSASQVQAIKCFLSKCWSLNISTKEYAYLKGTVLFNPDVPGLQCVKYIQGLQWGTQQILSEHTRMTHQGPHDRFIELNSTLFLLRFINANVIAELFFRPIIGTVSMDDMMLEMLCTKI
DAX1 inh-2: inhibitors of DAX1 repression of SF-1 activated StAR promoter; HEK293T StAR-luciferase reporter, SF-1/DAX-1 repression relief; inhibition, % at 6.8 µM; 1.1% of 370,000 active; AID 652010;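 active = inhibition above the mean over all tested compounds plus 3 SD, cut at about 3.6% in these data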;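 also: 0% = DAX-1 cells with DMSO and 100% = cells lacking DAX-1 with DMSO; higher inhibition means more luminescence from relief of DAX-1 repression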
ssDAF-12 act: activates DAF-12 receptor from parasite S. stercoralis; activation, % at 6.8 µM; HEK293 ssDAF-12/GRIP1 lit1-tk-luc reporter, luminescence; % of 3 µM dafachronic acid response; AID 652126; 1% of 370,000 active;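 active = activation above the mean over all tested compounds plus 3 SD, cut at about 0.9% in these data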;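 also: 0% = DMSO-only wells and 100% = 3 µM delta7-dafachronic acid wells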
hgDAF12 agonist: hgDAF-12 agonism, primary luciferase screen; 1.8% of 370,000 active; AID 687014; HEK293 GAL4-hgDAF12 UAS-luciferase reporter, agonist luminescence; normalized to butyrate control; activation, % at 6.8 µM;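 active = activation above a cutoff set at the mean of all screened compounds plus 3 SD, cut at about 10% in these data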;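 also: 0% = DMSO wells and 100% = sodium butyrate wells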
hcDAF12 agonist: activates DAF-12 receptor from parasite H. contortus. 1.4% of 370,000 active. activation, % at 6.8 µM. AID 652067. HEK293 hcDAF-12 lit1-tk-luc reporter, luminescence; 0% DMSO, 100% Δ7-dafachronic acid;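 active = activation above the mean of all tested compounds plus 3 SD, cut at about 5.5% in these data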;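 also: 100% = response to 3 µM Δ7-dafachronic acid high control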
* hit, by the source's call; nt = no result given.

SMILES	DAX1 inh-1	DAX1 inh-2	ssDAF-12 act	hgDAF12 agonist	hcDAF12 agonist
Cc1ccc2[nH]c(SCC(=O)N3CCOCC3)nc2c1C	2.9	0.5	0.3	9.3	5.7*
CCCCCC1CCC(c2ccc(/C(N)=N/O)cc2)CC1 (stereo unspecified)	5.5*	-0.1	-1.2	-2.3	1.4
O=C(NNC(=S)Nc1cccc2ccccc12)c1cccc(Br)c1	-0.1	-0.2	-0.4	0.1	5.5
Cc1ccc(C(=O)Nc2cc3c(oc2=O)CCCC3=O)cc1	3.0	2.4	0.4	11.2*	4.0
Clc1ccccc1N/N=C/c1ccc2c(c1)OCO2	4.3*	2.3	-0.8	9.5	4.4
O=C(O)CN=C(NS(=O)(=O)c1ccc(Cl)cc1)c1ccc(F)cc1	6.0*	0.3	-1.2	0.3	-0.3
COc1cccc(S(=O)(=O)N(C)C[C@H]2OCc3cnnn3CCCC(=O)N([C@@H](C)CO)C[C@H]2C)c1	1.1	0.7	-0.7	0.4	-0.1
Cc1ccc(OCCn2c(=O)n(C)c3ccccc32)cc1	0.0	2.1	0.0	12.9*	3.0
O=C(CSc1ccccc1C(=O)O)NCC1CCCCC1	0.1	0.6	-1.6	-2.9	-2.1
COc1cc(-c2cc3nc4ccccc4n3c(N)c2C#N)cc(OC)c1OC	-2.9	-1.8	-1.2	-6.3	-2.6
CN(C)C1CCN(C(=O)c2cccc(OC3CCN(S(=O)(=O)N(C)C)CC3)c2)C1 (stereo unspecified)	0.9	1.0	-1.0	1.2	0.1
CCC(C)n1c(=S)[nH]c2c(sc3ccc([N+](=O)[O-])cc32)c1=O (stereo unspecified)	0.2	-0.5	3.4*	0.1	-1.2
Cc1ccc(-c2nc(N/N=C/c3cccc([N+](=O)[O-])c3)c3ccccc3n2)cc1	0.5	-0.8	-0.9	7.7	2.9
C=C(c1cn(C(C)=O)c2ccccc12)c1cn(C(C)=O)c2ccccc12	1.8	1.2	0.5	2.5	5.7*
Cc1ccc(-c2onc3ccc(C=O)cc23)cc1	-3.4	1.4	0.2	13.0*	0.1
Cc1sc2ncnc(N/N=C/c3cccc(O)c3)c2c1C	2.7	1.9	0.2	7.8	5.6*
NC(=O)CSc1nnc(Cn2c(=O)sc3ccccc32)n1CCc1ccccc1	4.5*	0.2	-1.1	-1.6	-0.5
C(=NOCCc1ccccc1)c1ccncc1	0.6	0.7	1.3*	7.9	0.9
Cc1ccc(CNC(=O)C(C)OC(=O)c2cccs2)cc1 (stereo unspecified)	2.8	0.1	-0.7	-1.2	0.1
Cc1ccccc1Nc1cc(C)c2c(O)cccc2n1	-0.2	0.2	-0.8	0.9	0.7
C#CCNC(=O)C[C@H]1C(=O)N(CCc2ccc(Cl)cc2)C2=CCCC[C@@]21C(=O)OCC	nt	-2.0	-1.9	-2.3	-4.8
CCC1=NN2C(=N)/C(=C\c3cccn3-c3ccc(Br)cc3)C(=O)N=C2S1	4.7*	0.1	-0.9	1.0	-0.3
Cc1ccc2c(c1)Oc1ccc([N+](=O)[O-])cc1C(=O)N2	-0.9	-0.5	0.1	2.4	6.1*
CCCCn1nnnc1C1c2ccccc2OCC(=O)N1Cc1ccc2c(c1)OCO2 (stereo unspecified)	nt	0.5	-0.8	0.7	0.6
O=S1(=O)c2ccc(N3CCN(Cc4ccccc4F)CC3)cc2Oc2ccccc2CN1Cc1cn(Cc2ccccc2C(F)(F)F)nn1	nt	-1.2	-0.7	1.9	0.1
SMILES	DAX1 inh-1	DAX1 inh-2	ssDAF-12 act	hgDAF12 agonist	hcDAF12 agonist
N#CC1=C(O)C(c2ccccc2)n2c1nc(=O)c1ccccc12 (stereo unspecified)	7.3*	0.6	-0.8	2.0	1.4
O=C(Nc1ccc(F)cc1)OCc1cn(Cc2c(F)cccc2F)nn1	nt	-1.3	-1.1	2.2	0.3
Cc1ccc2sc(-c3ccc(NC(=O)c4cc(-n5cnnc5)ccc4Cl)cc3)nc2c1	0.9	2.0	-1.2	11.3*	0.7
Cn1c(/C(C#N)=C(\O)c2cc(Cl)sc2Cl)nc2ccccc21	0.9	3.0	-0.8	2.4	3.2
Cc1ccc(C)c(NC(=O)c2ccc(CS(=O)(=O)Cc3ccccc3C)o2)c1	nt	-1.4	-1.6	-3.8	-2.4
Cc1cccc(/C=C(\c2nc3ccccc3[nH]2)S(=O)(=O)c2ccccc2)c1	-5.3	-4.2	-2.9	-10.8	-4.6
O=C(c1ccccc1F)N1CCN(C(=O)C2CC2)CC1	0.8	2.2	-0.7	0.0	0.9
Cn1c(Cc2cccs2)nnc1SCC(=O)Nc1ccc2cn[nH]c2c1	nt	-3.1	-1.1	2.9	-2.1
Cc1cccc2c(=O)c(C(=O)NCCc3ccccc3)c[nH]c12	-0.6	0.0	-1.2	-0.2	0.4
Cc1nc(-c2ccccc2)nc(Cl)c1Cl	0.9	0.3	-1.2	-3.0	-2.2
COc1ccc(-c2cc3c(=O)n(CC(=O)NC4CCN(Cc5ccccc5)CC4)ncn3n2)cc1	1.9	-0.4	-1.2	2.5	-0.7
O=C(c1cc2cc(Cl)ccc2oc1=O)N1CCOCC1	-1.0	-0.1	-0.8	0.4	-0.8
Cc1[nH]c2ccccc2c1/C=N/NC(=O)Nc1ccccc1	3.1	0.9	0.7	9.2	6.0*
Cc1noc(C)c1NC(=O)Nc1ccc2c(c1)C(=O)N([C@H](C)CO)C[C@H](C)[C@@H](CN(C)S(=O)(=O)c1ccc(Cl)cc1)OCCCC[C@@H](C)O2	6.1*	0.2	-0.7	-2.0	-0.8
COc1ccc(N=Nc2ccc(CO)cc2)cc1	2.4	1.4	1.3*	10.3	7.3*
CCOc1ccc(C(=O)NC2CCCCCCC2)cc1	2.0	2.9	0.8	12.4*	6.1*
CCc1nc(N2CCN(C(=O)CCl)CC2)c2c3c(sc2n1)CC(C)CC3 (stereo unspecified)	4.4*	-0.5	-0.6	0.5	-0.5
CCOc1ccc(N(C(=O)CNC(=O)c2ccco2)C(C(=O)NC2CCCC2)c2cccnc2)cc1 (stereo unspecified)	5.9*	0.6	-0.7	4.1	0.6
COC(=O)c1sc(=S)n(-c2cc(F)ccc2F)c1N	4.9*	-0.4	-0.4	1.1	-0.9
Cc1ccc(CNC(=O)C2CCC(=O)N(CCc3ccc(Cl)cc3)C2)s1 (stereo unspecified)	0.6	-0.6	1.1*	1.5	-1.3
Cc1ccccc1NC(=S)N(Cc1cccnc1)Cc1ccccc1Cl	0.7	-0.3	-1.8	0.2	0.2
Nc1ccc(C(=O)NN2C(=O)[C@H](Cl)C2c2ccc(Cl)cc2)cc1 (stereo partly specified)	0.3	-3.4	0.0	4.5	5.9*
CN(C(=O)COC(=O)c1cccnc1Cl)C1CCCCC1	0.7	4.5*	0.0	4.2	3.5
O=C(N/N=C/c1cc([N+](=O)[O-])ccc1O)C12CC3CC(CC(C3)C1)C2	4.2*	-0.2	-1.5	0.2	-1.5
CCCCc1nnc(NC(=O)c2ccc3[nH]c(=O)c(=O)[nH]c3c2)s1	0.7	-0.2	-0.9	-0.7	-1.7
CC1CCCC=CC2CC(OC(=O)CN(C)C)CC2C(O)C=CC(=O)O1 (stereo unspecified)	-2.3	4.5*	-1.7	-7.8	-2.2
Cn1c(SCC(=O)CC(=O)Nc2ccccc2)nnc1-c1ccc(O)cc1	-0.1	0.3	-2.1	-1.5	-0.9
O=C(CSc1nnc(-c2cccnc2)n1-c1ccccc1)c1ccccc1Cl	nt	-0.2	0.0	3.9	-0.7
Cn1c(=O)c(C(=O)NNC(=O)c2ccccc2F)c(O)c2ccccc21	-0.5	-0.2	0.1	2.8	3.3

High-throughput results: PubChem, The Scripps Research Institute Molecular Screening Center
